Activity calls are given as the source filed them. Unless noted, how the calls were made is not given here.
Key:
[1] = tested on: Wnt5a (protein binding on small-molecule microarray); test: small molecules binding Wnt5a protein – biophysical, small-molecule microarray, 635/667 nm fluorescence, primary screen (AID 1142); settings: 635 nm fluorescence, higher = more signal;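 further: fluorescence read at 667 nm with signal to noise per printed feature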
[2] = ATP-based viability of Huh7 replicon cells – cell-based, CellTiter-Glo luminescence, basal, 48 h, cytotoxicity control for HCV replication inhibitor project, primary screen (AID 1143); settings: higher = more signal, called active from +8 up or from −8 down;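 further: Huh7 hepatoma cells carrying a hepatitis C replication reporter with no stimulus; test concentration not given here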
[3] = Pseudomonas biofilm growth suppression – PAO1 strain, BacTiter-Glo luminescence, LB-PBS, primary screen (AID 1144); settings: P. aeruginosa PAO1 biofilm, 12 h, higher = more signal
[4] = basal CRE-LacZ reporter activity in PC12 – cell-based, unstimulated, primary screen (AID 1145); settings: no forskolin, luminescence, 4.5 h, higher = more signal, called active from +8 up or from −8 down
[5] = forskolin-driven CRE-LacZ activity in PC12 – cell-based, CRE-LacZ reporter, forskolin-stimulated, primary screen (AID 1146); settings: luminescence, 4.5 h, higher = more signal, called active from +8 up or from −8 down;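 further: PC12 cells with 6xCRE LacZ reporter stimulated by forskolin 10 µM; beta-galactosidase reporter signal reflecting CREB driven transcription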
[6] = target: Streptavidin (Streptomyces avidinii) (UniProt P22629); test: compounds binding control protein streptavidin – biophysical, small-molecule microarray, 635/667 nm fluorescence, artefact control for SMM compound annotation, primary screen (AID 1147); settings: higher = more signal;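 further: signal reflects streptavidin binding to arrayed compounds as a control protein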
[7] = probe aInhba binding on compound microarray – biochemical, small-molecule microarray, 635/667 nm fluorescence, primary screen (AID 1148); settings: higher = more signal;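 further: score merges 667nm spot fluorescence with signal-to-noise for antibody binding to printed compounds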
Torsin-1A (Homo sapiens) [8] = target: Torsin-1A (Homo sapiens) (UniProt O14656); test: TOR1A wild-type binding on microarray – cell lysate, small-molecule microarray, lysate, 635/667 nm, primary screen (AID 1149); settings: COS7 hTOR1A-WT lysate, 635 nm fluorescence, higher = more signal
Torsin-1A (Homo sapiens) [9] = target: Torsin-1A (Homo sapiens) (UniProt O14656); test: torsin A mutant lysate binding on microarrays – cell lysate, small-molecule microarray, COS7 lysate, 635/667 nm fluorescence, primary screen (AID 1150); settings: COS7 hTOR1A mutant lysate, 635 nm fluorescence, higher = more signal;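 further: score pools 667 nm emission and signal to noise measuring lysate protein binding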
[10] = tested on: Sonic hedgehog protein (Shh); test: Sonic hedgehog microarray binding compounds – biochemical, small-molecule microarray, 635/667 nm fluorescence, primary screen (AID 1151); settings: 635 nm fluorescence, higher = more signal;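 further: Shh protein binding to compounds spotted on small-molecule microarray slides; score combines spot fluorescence intensity with signal-to-noise across triplicate slides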
[11] = optical density shifts of acrAB sulA E. coli – strain DRC41, OD650, 48 h, E. coli filamentation inducer project, primary screen (AID 1152); settings: higher = more signal, called active from +8 up or from −8 down;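 further: E. coli MC1000 strain DRC41 lacking acrAB efflux pump and sulA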
[12] = probe aLefty1 binding on compound microarray – biochemical, small-molecule microarray, 635/667 nm fluorescence, primary screen (AID 1153); settings: higher = more signal;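 further: score merges spot fluorescence with signal-to-noise ratio from the scanned slide images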
[13] = plasmodial surface anion channel blockers, osmotic lysis – cell-based, P. falciparum Indochina, OD700, 1 h, primary screen (AID 1154); settings: P. falciparum Indochina infected RBC osmotic lysis, higher = more signal, called active from +8 up or from −8 down
[14] = plasmodial surface anion channel blockers, osmotic lysis – cell-based, P. falciparum Indochina, OD700, 2 h, primary screen (AID 1155);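 further: lysis reports solute entry through the parasite surface anion channel PSAC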; settings: P. falciparum Indochina infected erythrocytes, higher = more signal, called active from +8 up or from −8 down
[15] = changes in parasitized red cell lysis, either direction – P. falciparum Indochina, OD700, 3 h, PSAC antagonist project, primary screen (AID 1156); settings: P. falciparum-infected erythrocytes, osmotic lysis, higher = more signal, called active from +8 up or from −8 down
[16] = plasmodial surface anion channel blockers, osmotic lysis – cell-based, P. falciparum Indochina, OD700, 18 h, primary screen (AID 1157); settings: P. falciparum Indochina infected erythrocytes, osmotic lysis OD700, 18 h; higher = more signal, called active from +8 up or from −8 down
[17] = S6 kinase pathway phospho-S6 level changes – cell-based, A549, cytoblot, luminescence, serum-stimulated, primary screen (AID 1158); settings: 5 h, higher = more signal;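 further: serum-stimulated A549 lung adenocarcinoma cells; signal is phosphorylated S6 detected by cytoblot immunostaining with HRP secondary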
[18] = target: NADPH oxidase 2 (Homo sapiens) (UniProt P04839); test: compounds shifting NOX2 Amplex Red fluorescence – cell-based, HEK293-NOX2, PMA-stimulated, NOX inhibitor project, primary screen (AID 1159); settings: 45 min, higher = more signal, called active from +8 up or from −8 down; further: test concentration not given here
[19] = target: NADPH oxidase 4 (Homo sapiens) (UniProt Q9NPH5); test: compounds shifting NOX4 Amplex Red fluorescence – cell-based, HEK293-NOX4, tetracycline-induced, NOX inhibitor project, primary screen (AID 1160); settings: HEK293-NOX4, Amplex Red H2O2 fluorescence, 45 min; higher = more signal, called active from +8 up or from −8 down
[20] = target: NADPH oxidase 5 (Homo sapiens) (UniProt Q96PH1); test: compounds shifting NOX5 Amplex Red fluorescence – cell-based, HEK293-NOX5, NOX inhibitor project, primary screen (AID 1161); settings: HEK293-NOX5, ionomycin, 45 min, higher = more signal
Sequence of NADPH oxidase 5 (Homo sapiens) (Q96PH1 whole entry, looked up): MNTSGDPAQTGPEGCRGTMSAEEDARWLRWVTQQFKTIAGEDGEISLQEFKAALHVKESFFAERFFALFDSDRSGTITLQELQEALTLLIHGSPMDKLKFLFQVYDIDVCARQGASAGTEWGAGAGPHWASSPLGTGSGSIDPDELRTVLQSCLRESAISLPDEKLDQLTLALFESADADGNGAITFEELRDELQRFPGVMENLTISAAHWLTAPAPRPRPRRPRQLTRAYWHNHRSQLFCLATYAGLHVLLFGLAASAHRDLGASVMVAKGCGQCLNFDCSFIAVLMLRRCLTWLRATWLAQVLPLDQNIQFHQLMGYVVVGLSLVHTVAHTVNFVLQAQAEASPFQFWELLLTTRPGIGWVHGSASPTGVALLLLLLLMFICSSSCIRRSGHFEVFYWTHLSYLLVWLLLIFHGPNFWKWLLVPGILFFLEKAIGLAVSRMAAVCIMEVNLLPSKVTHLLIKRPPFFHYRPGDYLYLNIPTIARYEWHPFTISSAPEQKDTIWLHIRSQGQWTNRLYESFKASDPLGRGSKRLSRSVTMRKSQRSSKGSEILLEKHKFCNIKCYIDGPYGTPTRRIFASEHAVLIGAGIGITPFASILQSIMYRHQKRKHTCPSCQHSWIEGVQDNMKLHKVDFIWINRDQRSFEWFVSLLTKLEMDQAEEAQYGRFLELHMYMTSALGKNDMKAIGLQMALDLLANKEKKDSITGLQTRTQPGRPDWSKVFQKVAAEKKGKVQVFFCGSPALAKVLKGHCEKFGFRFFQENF

Sequence of Streptavidin (Streptomyces avidinii) (P22629 whole entry, looked up): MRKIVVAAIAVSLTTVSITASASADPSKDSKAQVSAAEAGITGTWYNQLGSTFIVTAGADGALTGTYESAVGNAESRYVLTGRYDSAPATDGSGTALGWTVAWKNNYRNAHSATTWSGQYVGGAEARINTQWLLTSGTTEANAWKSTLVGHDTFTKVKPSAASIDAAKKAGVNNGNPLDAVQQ
Sequence of NADPH oxidase 4 (Homo sapiens) (Q9NPH5 whole entry, looked up): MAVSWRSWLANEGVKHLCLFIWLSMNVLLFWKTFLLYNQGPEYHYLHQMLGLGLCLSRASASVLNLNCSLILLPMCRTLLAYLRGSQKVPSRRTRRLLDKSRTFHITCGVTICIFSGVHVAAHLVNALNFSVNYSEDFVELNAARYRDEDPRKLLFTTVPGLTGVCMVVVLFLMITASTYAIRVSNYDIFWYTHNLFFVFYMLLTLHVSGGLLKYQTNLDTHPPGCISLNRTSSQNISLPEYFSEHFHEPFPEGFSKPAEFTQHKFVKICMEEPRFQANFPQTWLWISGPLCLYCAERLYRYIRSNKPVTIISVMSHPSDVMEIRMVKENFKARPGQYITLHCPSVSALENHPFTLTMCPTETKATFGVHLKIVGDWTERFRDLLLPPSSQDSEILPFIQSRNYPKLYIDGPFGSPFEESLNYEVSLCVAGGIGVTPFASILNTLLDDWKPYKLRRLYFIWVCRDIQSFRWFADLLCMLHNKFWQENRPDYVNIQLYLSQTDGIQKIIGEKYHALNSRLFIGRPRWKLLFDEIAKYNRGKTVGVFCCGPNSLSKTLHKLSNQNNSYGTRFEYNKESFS
Sequence of NADPH oxidase 2 (Homo sapiens) (P04839 whole entry, looked up): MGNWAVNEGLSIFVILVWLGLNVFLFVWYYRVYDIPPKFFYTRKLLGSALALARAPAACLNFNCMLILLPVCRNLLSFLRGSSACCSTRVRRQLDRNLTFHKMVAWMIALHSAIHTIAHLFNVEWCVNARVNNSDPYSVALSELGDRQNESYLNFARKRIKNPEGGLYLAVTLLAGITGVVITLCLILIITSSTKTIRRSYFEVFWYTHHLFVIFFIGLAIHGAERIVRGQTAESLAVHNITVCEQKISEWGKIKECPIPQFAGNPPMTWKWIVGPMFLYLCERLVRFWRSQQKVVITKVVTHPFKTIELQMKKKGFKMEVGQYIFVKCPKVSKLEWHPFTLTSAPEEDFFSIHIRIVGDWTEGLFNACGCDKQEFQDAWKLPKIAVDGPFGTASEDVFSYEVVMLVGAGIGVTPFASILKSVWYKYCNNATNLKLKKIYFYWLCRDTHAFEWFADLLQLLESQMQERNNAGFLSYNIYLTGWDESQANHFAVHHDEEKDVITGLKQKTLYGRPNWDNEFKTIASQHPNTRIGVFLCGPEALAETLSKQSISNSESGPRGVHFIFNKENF
Sequence of Torsin-1A (Homo sapiens) (O14656 whole entry, looked up): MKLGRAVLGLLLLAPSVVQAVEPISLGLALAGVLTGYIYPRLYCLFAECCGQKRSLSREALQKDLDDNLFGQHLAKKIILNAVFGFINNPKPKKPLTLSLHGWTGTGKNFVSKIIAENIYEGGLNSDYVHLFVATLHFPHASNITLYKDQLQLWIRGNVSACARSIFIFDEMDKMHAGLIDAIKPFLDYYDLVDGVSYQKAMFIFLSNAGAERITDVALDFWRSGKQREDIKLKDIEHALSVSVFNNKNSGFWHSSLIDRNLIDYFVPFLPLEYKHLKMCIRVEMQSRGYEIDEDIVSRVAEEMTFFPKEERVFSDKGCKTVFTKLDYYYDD

| SMILES | composite z-score [1] | z-score [2] | z-score [3] | z-score [4] | z-score [5] | composite z-score [6] | composite z-score [7] | composite z-score (Torsin-1A (Homo sapiens) [8]) | composite z-score (Torsin-1A (Homo sapiens) [9]) | composite z-score [10] | z-score [11] | composite z-score [12] | z-score [13] | z-score [14] | z-score [15] | z-score [16] | z-score [17] | z-score [18] | z-score [19] | z-score [20] |
| --- | --- | --- | --- | --- | --- | --- | --- | --- | --- | --- | --- | --- | --- | --- | --- | --- | --- | --- | --- | --- |
| CCCCCC1=C2CNC(CC(C)C)(C(=O)OC)C=C2C(C)C1=O (stereo not given) | -0.025 | -0.575 (inactive) | 0.661 (inactive) | 0.0041 (inactive) | 0.728 (inactive) | 0.428 | 0.0668 | -0.276 | -0.207 | -0.242 | -1.07 (inactive) | 0.172 | 1.5 (inactive) | -0.602 (inactive) | 0.836 (inactive) | 0.347 (inactive) | -0.245 | -0.0792 (inactive) | -0.636 (inactive) | -2.61 |
| C=CC[C@]1(C(=O)NCC(O)CO)COC(c2ccc(OCCCO)cc2)=N1 (stereo not given in full) | 0.359 | 0.154 (inactive) | -0.055 (inactive) | 0.792 (inactive) | -0.282 (inactive) | -0.486 | 0.109 | 0.185 | 1.03 | -0.495 | -0.353 (inactive) | 0.174 | 3.8 (inactive) | 0.203 (inactive) | 0.99 (inactive) | 0.545 (inactive) | 0.18 | -0.261 (inactive) | 0.914 (inactive) | 0.462 |
| CC(C)C[C@@H]1NC(=O)[C@@H]2C[C@H](C(=O)NCCCCCCNC(=O)CS)[C@H](c3cccc(OCCO)c3)N2C1=O | 0.971 | 0.0734 (inactive) | -0.253 (inactive) | 0.688 (inactive) | 0.0025 (inactive) | 1.22 | 0.159 | 1.15 | 1.18 | 2.38 | -1.05 (inactive) | 0.196 | 7.13 (inactive) | 1.57 (inactive) | 1.01 (inactive) | 0.792 (inactive) | -0.485 | 1.56 (inactive) | 0.427 (inactive) | -0.196 |
| O=C1OCCC=C[C@H]2OC34C=CCN(c5ccc6ccccc6c5)C(=O)[C@H]3N(CCO)C(=O)[C@@H]4C12 (stereo not given in full) | -0.457 | 0.291 (inactive) | -0.663 (inactive) | -0.887 (inactive) | 0.463 (inactive) | -0.906 | -0.753 | -1.41 | -0.669 | 0.116 | -0.701 (inactive) | -0.815 | 0.809 (inactive) | 0.791 (inactive) | 1.11 (inactive) | 0.332 (inactive) | -0.366 | 1.47 (inactive) | -0.0539 (inactive) | 2.41 |

From PubChem BioAssay
